Results on 40 compounds are retold here after PubChem BioAssay (NCI).

Each structure is given as a SMILES string. Compounds without any hit were thinned out: in the full panel of roughly 83,000, 20% have a hit.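 48-hour exposure, single concentration, 96-well plates; percent growth endpoint where 0 means no net growth. Active: below 10.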 Active and inactive are the calls of the source.

The test system of this test is MDA-MB-468 breast. The test is described as follows: NCI-60 one-dose screen, 48 h (100 = growth as untreated, 0 = no growth, -100 = all killed). Conditions: 10 µM unless noted.
With `N#CC1=C(N)Oc2ccc3ccccc3c2C1c1ccccc1` (stereo not given), the growth was 12.7% (inactive).
Next, `CC1=CCC2C1CC=C(C)C(CC[C@H]1[C@@](C)(O)CCC3OC(C)(C)[C@H](OC(=O)c4ccccc4)CC[C@@]31C)C2(C)C` (stereo not given in full): 64.8% (inactive).
Next, `COc1ccc2c(c1)N(CCO)C1=C(C(=O)OC1)C2c1ccccc1` (stereo not given): -14.2% (active); `Nc1nc2c3ccncc3cc(-c3cccc(Cl)c3)c2c2cnccc12`: 36.6% (inactive).
Take `COC(=O)C1(C)CCC[C@]2(C)[C@H]3C[C@H]4C(C(C)C)=C[C@]3(CC[C@@H]12)[C@H]1[C@@H]4[C@@H](OC(=O)c2ccco2)CC[C@@H]1OC(=O)c1ccco1` (stereo not given in full): the growth is 102% (inactive).
Regarding `COc1ccc(NC(=O)c2sc3c(=O)[nH]c(C(F)(F)F)nc3c2C)cc1`, the growth was 131% (inactive).
As for `CCOc1ccc2nc(-c3cccc(OCC(=O)NC(C)C)c3)nc(Nc3ccc(-c4cn[nH]c4)cc3)c2c1`, the growth was 21% (inactive).
Next, `Cn1cc(-c2nnc(-c3cn(C)c4ncccc34)s2)c2ccccc21`: 12.6% (inactive); `CN(c1ccc(F)cc1)S(=O)(=O)c1ccc(-c2cnc(C3CC3)o2)cc1`: -8.39% (active).
The result for `CC(=O)c1ccc(Nc2nc(SCC(C)C)nc(-c3ccccc3)c2C#N)cc1` reads 73.7% (inactive); that for `CC1(C)CC[C@]2(C(=O)O)CC[C@]3(C)[C@H](CC[C@@H]4[C@@]5(C)CCC(=O)C(C)(C)[C@@H]5CC[C@]43C)[C@H]2[C@H]1OC(=O)C(F)(F)F`, -71% [100 µM] (active); that for `CC(=O)Oc1ccc(/C(=C(\C)c2ccc(Cl)cc2)c2ccc(OCCN3CCCCC3)cc2)cc1`, -25% (active).
As to `Cc1[nH]c(C(=O)Nc2ccccc2OC2CCNC2)c(Cl)c1Cl` (stereo not given), the growth was 53.8% (inactive).
Next, `Cc1nn(-c2ccc(Cl)cc2)c(C)c1N=Nc1ccc2oc(=O)ccc2c1`: 98.5% (inactive).
Take `CCCCCCCCO`: the growth was 98.9% (inactive).
Next, `COc1cccc(/C=C2\C=C(c3ccccc3)N(Cc3ccccc3)C2=O)c1`: 45.3% (inactive); `CC(=O)Nc1nc(C)c(C(=O)NNC(=O)Nc2ccccc2)s1`: 61.4% (inactive).
The result for `C#Cc1cccc(Nc2nc(C)nc3cc(NC(=O)CCl)ccc23)c1` reads -78.5% (active); that for `CCOC(=O)c1noc2c1CCc1c-2cn(Cc2ccc(OC)cc2)c1-c1cc(OC)c(OC)c(OC)c1`, 6.06% (active).
The result for `COc1ccc(-c2nc(SCCC(C)C)nc(Nc3ccc(F)c(Cl)c3)c2C#N)cc1` reads 71.5% (inactive); that for `CC1=C([Se]CC(OC(=O)[C@@H](CO)NC(=O)OC(C)(C)C)C(=O)NCCCCCC(=O)OCc2ccccc2)C(=O)c2ccccc2C1=O` (stereo not given in full), -83.7% (active).
For the compound `Cc1ccc(-n2cc(-c3ccccc3)c3c2N=NN2CCN=C32)cc1`, the growth is 103% (inactive).
As to `O=C(CSc1nnnn1-c1ccccc1)Nc1ccc(Oc2ccccc2)cc1`, the growth is 115% (inactive).
In the case of `OC1CCN(CCCOc2c3ccccc3nc3c2oc2ccc(Cl)cc23)CC1`, the growth is -8.36% (active).
As for `O=C1C(OCCOc2ccccc2)=C(OCCOc2ccccc2)C(=O)c2ccccc21`, the growth was 72.9% (inactive).
On to `O=C1CCCN1c1cccc2cccnc12`, for which the growth is 98.8% (inactive).
In the case of `O=C1CCC/C=C\C[C@H]2C=CC(=O)/C2=C/C[C@H](CCc2cccc(C(F)(F)F)c2)O1`, the growth was -38.3% (active).
The result for `O=S(=O)(OCCO)c1ccccc1` reads 97% (inactive).
`N#Cc1c(-c2cccc(Cl)c2)cc(-c2cccnc2)[nH]c1=O`: the growth was 49.3% (inactive).
The result for `O=C(Cc1ccc(-c2ccc(OCCN3CCOCC3)cc2)cn1)NCc1ccccc1` reads -17% (active); that for `C=C1C(=O)O[C@H]2[C@H]1CC/C(COC(=O)NCc1ccc(Cn3c(=O)sn(CCCCC)c3=O)cc1)=C\CC[C@@]1(C)O[C@@H]21`, 3.66% (active); that for `O=C(Nc1ccc(Cl)cc1)N1NC(c2ccc(Cl)cc2)C=C1c1ccccc1` (stereo not given), 98.3% (inactive).
Next, `Cc1cc(C(=O)c2ccc(Cl)cc2)ccc1O`: 96.1% (inactive); `Nc1nc(SCC#CCCl)c2[nH]cnc2n1`: -6.97% (active).
The result for `CCOC(=O)n1cc(-c2nonc2-c2cn(C)c3ccc(OC)cc23)c2cc(F)ccc21` reads 87.3% (inactive); that for `CCCCCCCCCCCCCCCCSC(=NCC)NCC`, -37.3% (active).
`Cc1cc2nc3c4cc(C#N)ccc4n(CCN(C)C)c3nc2cc1C`: the growth is -41.7% (active).
Consider `COc1ccc(C(=O)CC(CC(=O)c2ccc(OC)cc2)c2c(C)nn(-c3ccccc3)c2Cl)cc1`, for which the growth was 96.4% (inactive).
The result for `Cc1cc(CC(=O)O)n(C)c1C(=O)c1ccc(Cl)cc1` reads 101% (inactive); that for `O=CNc1cc(Cl)cc(Cl)c1`, 103% (inactive).
